Results: ChEMBL document CHEMBL4888484, “Replenishing the malaria drug discovery pipeline: Screening and hit evaluation of the MMV Hit Generation Library 1 (HGL1) against asexual blood stage Plasmodium falciparum ,using a nano luciferase reporter read-out” (2022)
In all, about 4,800 compounds went through this assay and about 420 (8.8%) showed an effect of 50% or more. The list comes from a sample in which strong results are over-represented; it also holds similar structures and randomly drawn compounds.

tested on: Plasmodium falciparum; test: Confirmatory screen in NF54 nanoGlo assay, in single point, at 2uM, 72h; type: functional, Erythrocyte; details: timepoint 72 hour

| Compound | % Inhibition |
| --- | --- |
| COc1ccc(-c2c(C(F)(F)F)n[nH]c2-c2ccc(OCc3ccccc3F)cc2O)cc1 | 90% |
| CC(=O)c1cccc(NC(=O)c2nonc2C)c1 | -11% |
| Oc1cccc(CN[C@H]2CCCc3occc32)c1Cl | 71% |
| Cc1cc(C(=O)Nc2cc(C)nn2C)nc(N(C)C)n1 | -1% |
| CNc1nc(C)cc(C(=O)Nc2ccc(Cl)cc2NC(C)=O)n1 | 2% |
| Cc1ccc(CC(=O)N2C[C@H](c3ccccc3)C(c3ccc(Cl)cc3)=N2)cc1 | 6% |
| COc1ccc(-[n+]2c(-c3ccc(-c4ccccc4)cc3)cn3c2COCC3)cc1 | 66% |
| Cn1ccnc1[C@@H]1CCCN1S(=O)(=O)c1c2c(nn1C)CCCC2 | 4% |
| Cn1ncnc1CCNC(=O)NC(C1CCCC1)C1CCCC1 | 1% |
| C[C@H]1CS(=O)(=O)C[C@H]1NC(=O)Nc1ccc2ccoc2c1 | -5% |
| Nc1nc2c(s1)CN(CCc1ccccc1)CC2 | 38% |
| O=C(Cc1cccs1)Nc1ncc(Cc2ccccc2)s1 | 4% |
| CCN(CCc1ccncc1)S(=O)(=O)c1ccc(N2C(=O)CCS2(=O)=O)cc1C | 6% |
| O=C(NCCN1CCCCC1)c1n[nH]c2c1CCc1ccccc1-2 | 1% |
| CCn1cc(C(=O)Nc2ccc(C(=O)N3CCCCC3)cc2)cn1 | 1% |
| COC(=O)C1=C(C(=O)OC)SC(=C2C(=S)C(C)(C)N(C(=O)c3cccnc3)c3c(C)cc(C)cc32)S1 | 4% |
| O=C(c1cc(F)c[nH]1)N1CCN(C(=O)c2cc(F)c[nH]2)[C@@H]2CCCC[C@H]21 | 13% |
| Cc1cccc(NC(=O)[C@@H](C#N)C(=O)c2ncoc2C)c1 | -14% |
| CC[C@H]1Cn2c(C(=O)NCc3ccc(C)o3)cc3cccc(c32)O1 | -11% |
| CCc1c(NC(=O)[C@@H](C)C2CC2)nnn1CCc1ccc(OC)cc1 | -1% |
| COc1ccc(CCNC(=O)c2c(C)noc2-c2ccncc2)cc1OC | 1% |

| Compound | % Inhibition |
| --- | --- |
| O=S(=O)(c1ccccc1C(F)(F)F)N1CC[C@]2(CCN(c3cccnc3)C2)C1 | -2% |
| CN(C)C(=O)NCCc1ncc(C(F)(F)F)cc1Cl | -5% |
| Fc1cccc(F)c1CNC[C@@H]1NCCc2ccccc21 | -5% |
| COc1cc(NC(=O)N[C@@H](C)C(=O)N2CCc3ccccc32)cc(OC)c1 | 4% |
| Cc1nn(C)cc1-c1nnc(-c2ccccc2)o1 | -17% |
| Cn1nc(C(=O)N2CCCCC[C@H]2C2CCCCC2)ccc1=O | -10% |
| O=C(O)c1cc2c(cc1C(=O)Nc1ccc(Cl)cc1)=[O+]c1ccccc1-c1ccccc1[O+]=2 | -17% |
| Cc1ccccc1Cn1cnc2c1c(=O)n(C1CCCCC1)c(=O)n2-c1ccccc1Cl | 78% |
| O=C(Cc1ccc(Cl)cc1Cl)N1CCc2[nH]nc(C(=O)N3CCN(c4ccccc4)CC3)c2C1 | -1% |
| CC(C)C[C@H](N)C(=O)N1CC2CCCCC2C1 (stereo partly drawn) | -3% |
| O=C(CCn1nc(-c2ccc3c(c2)OCO3)ccc1=O)NC1CCCCC1 | -10% |
| O=C(NCC1CC1)c1cn[nH]c1-c1ccccc1 | -1% |
| COc1cc(CNCCN2CCOCC2)ccc1OCc1ccc(C)cc1 | -1% |
| Cc1cnccc1NCCNCc1cccc(O)c1Cl | 88% |
| CNC(=O)[C@@H](NC(=O)CNC(=O)c1ccc(Cl)cc1)C(C)(C)C | -11% |
| O=C(CC1CCOCC1)NCc1ccccn1 | -11% |
| O=C(c1ccccc1)c1ccc(O)c(CN2CCCN(c3ccc(C(F)(F)F)cn3)CC2)c1O | 79% |
| COc1cc(OC)c(NC(=O)COc2ccccc2-c2nc3ccccc3s2)cc1Cl | 0% |
| COc1ccccc1-n1c(=O)n(C2CCCC2)c(=O)c2c1ncn2Cc1ccccc1Cl | 37% |
| COc1ccc(-c2cn(-c3ccc(OC)cc3)c(N)c2C#N)cc1 | -7% |
| CC1(C)CCC[C@@H]1NS(=O)(=O)c1ccc(C(=O)N2CCOCC2)cc1 | 4% |

| Compound | % Inhibition |
| --- | --- |
| Cc1ccc(-c2nc3c(c(=O)n2CC(=O)NC[C@H]2CCCO2)CCN(Cc2ccccc2)C3)cc1 | -9% |
| O=C(c1cc(-c2ccccc2)n[nH]1)N1CCC(N2CCc3sccc3C2)CC1 | 21% |
| COc1ccc(CN2CCC(C(=O)NCCCN3CCOCC3)CC2)c(OC)c1 | 4% |
| CCCCn1nc(NC(=O)c2cc(C3CC3)[nH]n2)cc1C | -2% |
| COc1ccc(Oc2c(CN(CC3CC3)C(=O)c3ccccc3)c(-c3ccccc3)nn2C)cc1 | 2% |
| CS(=O)(=O)N1C[C@@H]2CCCN2c2cc(C(F)(F)F)ccc21 | 4% |
| O=C(Nc1nc2ccccc2[nH]1)C1CCN(c2cc3c(nn2)CCC3)CC1 | 5% |
| CN(C)CCCNCc1ccc(Cl)cc1Cl | -3% |
| O=C(NCc1ccco1)c1cc2c(Cl)ccc3c2n1CCO3 | -1% |
| Cn1cc(-c2nn(S(=O)(=O)c3ccccc3)c(-c3cnn(C)c3)c2Cl)cn1 | 2% |
| CCN1c2cc(C(=O)Nc3ccc(OC)cc3OC)ccc2C(=O)N2CCCC[C@H]21 | 8% |
| O=C(Cc1cc(F)c(F)cc1F)N1CCOC[C@H]1c1ncon1 | -3% |
| COc1ccc(CNC(=O)c2ccc(N3C(=O)[C@@H]4Cc5c([nH]c6ccccc56)C(c5cccc(OC)c5)N4C3=O)cc2)cc1 (stereo partly drawn) | 49% |
| CCCN(Cc1c(C)nn(-c2ccccc2)c1N1CCN(CC)CC1)S(=O)(=O)c1ccc(C)cc1 | -5% |
| Cc1ccc(-c2noc(CCC(=O)NC[C@H]3CCCO3)n2)c(=O)n1C(C)C | -1% |
| CCOc1cc(Cl)ccc1C(=O)NC1CCN(C[C@H]2CCOC2)CC1 | 1% |
| Cn1ccc(NC(=O)C(=O)c2ccc(-c3ccccc3)cc2)n1 | 1% |
| O=S(=O)(c1ccccc1Br)N1CC[C@H]1c1ccccc1 | -6% |
| Cc1cc(C)nc(NCCC[C@H]2CCCCO2)n1 | -6% |
| Cc1nn(C(C)(C)C)c2nc(C3CC3)cc(C(=O)N(C)c3ccccc3)c12 | 81% |
| O=C(C[C@H]1CCN(C(=O)c2cc(F)ccc2F)C1)NC1CC1 | -2% |
